From PubChem BioAssay AID686978 (National Center for Advancing Translational Sciences (NCATS), 2013) come the findings set out here.

Molecules are shown by their SMILES. About 64,000 (15%) of roughly 420,000 compounds were called active. About 27% were inconclusive and are not listed. Calls follow the shape of the dose curve; as a rule, active = well fitted inhibition curve with a large enough effect; inconclusive = small, poorly fitted or top-dose-only effect; inactive = flat fitted curve, though single readings scatter. Only a sample is shown. Where a call stands in place of a potency, no number is given.
Potency is read from the fitted curve at half-maximal effect.

This experiment in a line: qHTS for Inhibitors of human tyrosyl-DNA phosphodiesterase 1 (TDP1): qHTS in cells in absence of CPT. Also: nearly all actives have a fitted effect of over 55% in size. The note with it: DT40 Tdp1-/- hTDP1 cells, no CPT, ATP luminescence, 48 h; activity change, negative = growth inhibition: at 46.2 µM (top of the series). A digest of the protocol:
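Luminescent ATP content (CellTiter-Glo) served as the growth readout. Knockout chicken DT40 cells expressing human TDP1 were exposed to compounds without camptothecin for a minimum 48 hr at 37 °C.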
(qHTS replaces the single test concentration by a dilution series.)
`N#CCCn1ncc2ccccc21`: the Potency result was “inactive”.

Regarding `Cc1cc(C)cc(NS(=O)(=O)c2ccc(Oc3ncc(C(F)(F)F)cc3Cl)cc2)c1`, the Potency was 13 µM (active).

As to `O=C1OCC2=C1C(c1ccc(Cl)cc1)c1cc3c(cc1O2)OCO3` (configuration not stated), the Potency was 16.4 µM (active).

For `COC(=O)c1cc(C(=O)N(Cc2ccccc2)c2ccccn2)cc([N+](=O)[O-])c1`, the Potency result is “inactive”.

For `O=C(CN1CCN(C(=O)c2cccc(F)c2)CC1)Nc1ccccc1F`, the Potency entry was “inactive”.

On to `CC(=O)c1sc(N)nc1C`, for which the Potency entry is “inactive”.

On to `Cc1cc(C)cc(NC(=O)CSc2nc(=O)n(CCN3CCOCC3)c3c2CCC3)c1`, for which the Potency result was “inactive”.

As to `CCOc1ccc(C(=O)NCCCN2CCCC2=O)cc1`, the Potency entry is “inactive”.

As to `Cc1ccc(S(=O)(=O)N2[C@@H](c3ccccc3F)C(C(=O)O)=CC[C@H]2c2ccc(Cl)cc2)cc1`, the Potency entry is “inactive”.

As for `Cc1cc(NC(=O)CSc2nnnn2-c2ccc(F)cc2)no1`, the Potency entry is “inactive”.

Regarding `CN(Cc1ccccc1)C(=O)c1cc2c(=O)n(C)c3ccccc3c2s1`, the Potency entry is “inactive”.

As for `COCCOC(=O)C1=C(C)NC(=O)NC1c1cc2c(cc1Br)OCO2` (configuration not stated), the Potency result is “inactive”.

Take `COc1ccc(CN2CCC3(CCC(CNC(=O)c4ccco4)O3)CC2)cc1OC` (configuration not stated): the Potency entry is “inactive”.

For `CCCCC1N2CC3([N+](=O)[O-])CN1CC([N+](=O)[O-])(C2)C3(C)C` (configuration not stated), the Potency entry is “inactive”.

For the compound `O=C(O)c1ccc(NS(=O)(=O)c2cccc3nsnc23)cc1`, the Potency entry is “inactive”.

With `COc1ccc(F)cc1C(=O)C1CCCN(C(=O)CCc2ccccn2)C1` (configuration not stated), the Potency is 18.4 µM (active).

As to `CNc1[nH]ncc1[N+](=O)[O-]`, the Potency entry is “inactive”.

For the compound `CC1CN(C(=O)CCC(=O)NCCCN2CCC(Cc3ccccc3)CC2)c2cc(Cl)ccc2O1` (configuration not stated), the Potency was 18.4 µM (active).

On to `CCOC(=O)c1cnc(-n2nc(C)cc2C)nc1Nc1cccc(C(C)=O)c1`, for which the Potency is 8.2 µM (active).

For the compound `Cc1onc(-c2ccccc2)c1C(=O)N1CCN(S(=O)(=O)c2ccccc2C(F)(F)F)CC1`, the Potency result was “inactive”.

As to `Cc1ccc(CNS(=O)(=O)c2ccc3c(c2)N(C)CCO3)cc1`, the Potency result is “inactive”.

On to `COc1ccc(F)cc1S(=O)(=O)Nc1ccc2c(c1)OCO2`, for which the Potency result was “inactive”.

In the case of `Cc1cc2ncn(CCCCOc3ccccc3)c2cc1C`, the Potency was 14.6 µM (active).

Take `CN(C)c1ccc(/C=N\S(=O)(=O)c2ccccc2)cc1`: the Potency result was “inactive”.

Consider `CC(C)(O)CCC(O)[C@@](C)(O)C1CC[C@]2(O)C3=CC(=O)C4CC(O)C(O)C[C@]4(C)C3CC[C@]12C` (some centres not stated), for which the Potency result is “inactive”.

As to `O=S(=O)(Nc1ccccc1N1CCOCC1)c1ccc(Cl)s1`, the Potency result was “inactive”.

In the case of `CCOc1ccc(NC(=S)N2CCC(NC(=O)c3ccccc3)CC2)cc1`, the Potency entry is “inactive”.

Turning to `O=C(CN1CCN(CC(=O)Nc2ccc3c(c2)OCO3)CC1)Nc1ccc(F)cc1`, the Potency result is “inactive”.

As to `COc1ccccc1NC(=O)CSc1nnc(Cn2nnc(-c3ccccc3)n2)n1-c1ccccc1`, the Potency was 20.6 µM (active).

Take `CC(=O)c1c(C)[nH]c(C(=O)OCC(=O)Nc2c(C)n(C)n(-c3ccccc3)c2=O)c1C`: the Potency entry is “inactive”.

Consider `COc1ccc(CNC(=O)C2CC(c3ccc(C(F)(F)F)cc3)=NO2)cc1` (configuration not stated), for which the Potency is 11.6 µM (active).

As for `CCOC(=O)c1c(NC(=S)Nc2ccccc2C)sc2c1CCC2`, the Potency result is “inactive”.

Turning to `Cn1c(C(=O)N2CCCC(C(=O)NCc3ccccc3)C2)cc2sccc21` (configuration not stated), the Potency entry was “inactive”.

Regarding `Cc1ccc(C(=O)NNC(=O)c2ccc3c(c2)OCCO3)cc1`, the Potency entry was “inactive”.

For the compound `CCN(C(=O)COC(=O)CCC(=O)c1cccs1)C1CCCCC1`, the Potency entry was “inactive”.

Regarding `O=C(CSc1nnc(-c2cnccn2)n1Cc1ccco1)c1ccc(Cl)c(Cl)c1`, the Potency result is “inactive”.

With `Cc1ccc(NC(=O)N2CCC(C(=O)NCc3ccc(F)cc3)CC2)cc1`, the Potency result is “inactive”.

Consider `COc1cccc(-c2cc(C(=O)N/N=C/c3ccc(OC)c(COC(C)=O)c3)c3ccccc3n2)c1`, for which the Potency is 2.06 µM (active).

Take `C=CCn1c(P(C)(=O)O)nc2ccccc21`: the Potency result was “inactive”.

Take `O=C(NCCCN1CCCCC1)c1ccc2c(c1)NC(=O)C(N1CCOCC1)S2` (configuration not stated): the Potency entry is “inactive”.

Regarding `COC(=O)C(C)Oc1ccc2c(-c3cccc([N+](=O)[O-])c3)cc(=O)oc2c1` (configuration not stated), the Potency result was “inactive”.

`O=C(CSc1nc2ccccc2s1)Nc1ccc(C(=O)O)cc1`: the Potency entry was “inactive”.

Regarding `COc1cc2c(C(=O)N(C)c3cc(Cl)ccc3OC)cn(C)c(=O)c2cc1OC`, the Potency entry is “inactive”.

`C=CCn1c(SCC(=O)NC(=O)Cc2ccccc2)nc2ccccc2c1=O`: the Potency result was “inactive”.

Consider `CCN(Cc1ccccc1)C(=O)CSc1nc(C)cc2c1C(=O)OC2`, for which the Potency entry is “inactive”.

For `O=C(Cc1ccccc1)NNS(=O)(=O)c1ccc([N+](=O)[O-])cc1`, the Potency result was “inactive”.

As for `CN(c1ccccc1)S(=O)(=O)c1cccc(C(=O)NNC(=O)c2ccncc2)c1`, the Potency entry is “inactive”.

Regarding `COC(=O)CC1Oc2ccccc2-n2cc(-c3ccccc3)nc21` (configuration not stated), the Potency is 20.6 µM (active).

With `CCN(CC)S(=O)(=O)c1cccc(-c2n[nH]c(=S)n2/N=C/c2ccc(C(=O)OC)cc2)c1`, the Potency result was “inactive”.

On to `CCN(Cc1ccccc1)C(=O)CCS(=O)(=O)c1ccc2c(c1)oc(=O)n2C`, for which the Potency entry is “inactive”.

On to `COc1ccc(CCNC(=O)CSc2nnc(CNC(=O)c3cccs3)o2)cc1OC`, for which the Potency result is “inactive”.

In the case of `CN(CC(=O)NC1CCCCC1)S(=O)(=O)c1cccc2cccnc12`, the Potency result is “inactive”.

As for `CC(C)[C@H](CO)Nc1nc(Nc2cc(N)cc(Cl)c2)c2ncn(C(C)C)c2n1`, the Potency was 2.99 µM (active).

As to `O=c1[nH]c2ccccc2s1`, the Potency entry was “inactive”.

With `CNS(=O)(=O)c1ccc2c(c1)[nH]c(=S)n2C`, the Potency entry is “inactive”.

Regarding `COc1ccccc1OCc1nnc(SCC(N)=O)n1-c1ccccc1`, the Potency result was “inactive”.

As to `C=CCn1c(CSc2nc3ccccc3s2)nnc1SCC(=O)NCc1ccco1`, the Potency entry is “inactive”.

On to `COc1ccc(C2C(=O)N(C3CCCCCC3)CC(=O)N2CCc2ccc(Cl)cc2)cc1OC` (configuration not stated), for which the Potency is 23.1 µM (active).

Take `Cc1ccc2oc(=O)c3cnn(CC(=O)N4CCCCCC4)c3c2c1`: the Potency result was “inactive”.

As to `O=C(OCc1ccccc1F)c1ccc2c(c1)OCCO2`, the Potency result is “inactive”.

Take `Cc1ccc(-c2cn3cc(C)ccc3n2)cc1`: the Potency entry is “inactive”.

Consider `CCOc1ccccc1N=C1NC(=O)CS1`, for which the Potency entry was “inactive”.

Take `O=C(Nc1ccc(F)c([N+](=O)[O-])c1)C1CCCO1` (configuration not stated): the Potency result is “inactive”.

`CCc1ccccc1NC(=O)CN(C)C(=O)c1cc(C2CC2)nn1-c1ccccc1`: the Potency result is “inactive”.

For `Cc1ccc2nc(-c3cccnc3)c(NC3CCCC3)n2c1`, the Potency was 20.6 µM (active).

As for `COC(=O)CNC(=O)c1ccccc1[N+](=O)[O-]`, the Potency result is “inactive”.

Take `O=C(NNc1cc(Cl)ccc1Cl)c1cccnc1Cl`: the Potency entry was “inactive”.
